# This is one part of a sample in which the strongest signals are shown more often than they occur.
# Tests used:
# Assay in all cases: glycan array binding signal (z-score within array); higher = stronger binding
# Conditions in all cases: glycan notation: IUPAC condensed, linker removed
# [1] = target: Fuc(a1-2)Gal(b1-3)GlcNAc(b1-2)Man(a1-3)[Fuc(a1-2)Gal(b1-3)GlcNAc(b1-2)Man(a1-6)]Man(b1-4)GlcNAc(b1-4)GlcNAc
# Outline: (§1)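 From the Consortium for Functional Glycomics database, 3228 arrays were curated, keeping only those whose protein sequence was available. Binding is given as a within-array Z-score averaged across arrays sharing a protein sequence and across linkers. Negative Z-scores can be read as non-binding.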
# [2] = target: Fuc(a1-2)Gal(b1-4)GlcNAc(b1-2)Man(a1-3)[Fuc(a1-2)Gal(b1-4)GlcNAc(b1-2)Man(a1-6)]Man(b1-4)GlcNAc(b1-4)[Fuc(a1-6)]GlcNAc
# Outline: as §1
# [3] = target: Fuc(a1-2)[Gal(a1-3)]Gal(b1-3)GlcNAc(b1-3)GalNAc
# Outline: as §1
# [4] = target: Fuc(a1-2)[GalNAc(a1-3)]Gal(b1-4)GlcNAc
# Outline: as §1
# [5] = target: Fuc(a1-2)[GalNAc(a1-3)]Gal(b1-4)GlcNAc(b1-2)Man(a1-3)[Fuc(a1-2)[GalNAc(a1-3)]Gal(b1-4)GlcNAc(b1-2)Man(a1-6)]Man(b1-4)GlcNAc(b1-4)[Fuc(a1-6)]GlcNAc
# Outline: as §1
# [6] = target: Fuc(a1-2)[GalNAc(a1-3)]Gal(b1-4)[Fuc(a1-3)]GlcNAc(b1-3)GalNAc
# Outline: as §1
# [7] = target: Fuc(a1-2)[GalNAc(b1-3)]Gal
# Outline: as §1
# [8] = target: Fuc(a1-3)[Gal(b1-4)]GlcNAc(b1-2)Man(a1-3)[Fuc(a1-3)[Gal(b1-4)]GlcNAc(b1-2)Man(a1-6)]Man(b1-4)GlcNAc(b1-4)GlcNAc
# Outline: as §1
# [9] = target: Gal(a1-3)Gal(b1-4)GlcNAc(b1-2)Man(a1-3)[Gal(a1-3)Gal(b1-4)GlcNAc(b1-2)Man(a1-6)]Man(b1-4)GlcNAc(b1-4)GlcNAc
# Outline: as §1
# [10] = target: Gal(a1-3)Gal(b1-4)GlcNAc(b1-6)GalNAc
# Outline: as §1
# [11] = target: Gal(a1-3)GalNAc
# Outline: as §1
# [12] = target: Gal(a1-4)Gal(b1-4)GlcNAc
# Outline: as §1
# [13] = target: Gal(b1-3)GlcNAc
# Outline: as §1
# [14] = target: Gal(b1-3)GlcNAc(b1-2)[Gal(b1-3)GlcNAc(b1-6)]Man(a1-6)[Gal(b1-3)GlcNAc(b1-2)Man(a1-3)]Man(b1-4)GlcNAc(b1-4)GlcNAc
# Outline: as §1
# [15] = target: Gal(b1-3)GlcNAc(b1-6)[Gal(b1-3)]GalNAc
# Outline: as §1
# [16] = target: Gal(b1-3)[Fuc(a1-4)]GlcNAc(b1-2)Man(a1-3)[Gal(b1-3)[Fuc(a1-4)]GlcNAc(b1-2)Man(a1-6)]Man(b1-4)GlcNAc(b1-4)[Fuc(a1-6)]GlcNAc
# Outline: as §1
# [17] = target: Gal(b1-3)[Neu5Ac(a2-6)]GlcNAc(b1-4)Gal(b1-4)Glc
# Outline: as §1
# [18] = target: Gal(b1-4)Gal
# Outline: as §1
# [19] = target: Gal(b1-4)GlcNAc(a1-6)Gal(b1-4)GlcNAc
# Outline: as §1
# [20] = target: Gal(b1-4)GlcNAc(b1-2)Man(a1-3)Man(b1-4)GlcNAc(b1-4)GlcNAc
# Outline: as §1
# [21] = target: Gal(b1-4)GlcNAc(b1-2)Man(a1-3)[Gal(b1-4)GlcNAc(b1-2)Man(a1-6)][Gal(b1-4)GlcNAc(b1-4)]Man(b1-4)GlcNAc(b1-4)[Fuc(a1-6)]GlcNAc
# Outline: as §1
# [22] = target: Gal(b1-4)GlcNAc(b1-2)[Gal(b1-4)GlcNAc(b1-6)]Man(a1-6)[GlcNAc(b1-4)][Gal(b1-4)GlcNAc(b1-2)Man(a1-3)]Man(b1-4)GlcNAc(b1-4)GlcNAc
# Outline: as §1
# [23] = target: Gal(b1-4)GlcNAc(b1-3)Gal(b1-4)GlcNAc(b1-2)[Gal(b1-4)GlcNAc(b1-3)Gal(b1-4)GlcNAc(b1-6)]Man(a1-6)[Gal(b1-4)GlcNAc(b1-3)Gal(b1-4)GlcNAc(b1-2)Man(a1-3)]Man(b1-4)GlcNAc(b1-4)GlcNAc
# Outline: as §1
# [24] = target: Gal(b1-4)GlcNAc(b1-3)Gal(b1-4)GlcNAc(b1-2)[Gal(b1-4)GlcNAc(b1-3)Gal(b1-4)GlcNAc(b1-6)]Man(a1-6)[Gal(b1-4)GlcNAc(b1-3)Gal(b1-4)GlcNAc(b1-2)Man(a1-3)]Man(b1-4)GlcNAc(b1-4)[Fuc(a1-6)]GlcNAc
# Outline: as §1
# [25] = target: Gal(b1-4)GlcNAc(b1-3)Gal(b1-4)GlcNAc(b1-3)Gal(b1-4)GlcNAc(b1-2)Man(a1-3)[Gal(b1-4)GlcNAc(b1-3)Gal(b1-4)GlcNAc(b1-3)Gal(b1-4)GlcNAc(b1-2)Man(a1-6)]Man(b1-4)GlcNAc(b1-4)[Fuc(a1-6)]GlcNAc
# Outline: as §1
# [26] = target: Gal(b1-4)GlcNAc(b1-3)Gal(b1-4)GlcNAc(b1-3)Gal(b1-4)GlcNAc(b1-3)Gal(b1-4)GlcNAc(b1-2)Man(a1-3)[Gal(b1-4)GlcNAc(b1-3)Gal(b1-4)GlcNAc(b1-3)Gal(b1-4)GlcNAc(b1-3)Gal(b1-4)GlcNAc(b1-2)Man(a1-6)]Man(b1-4)GlcNAc(b1-4)GlcNAc
# Outline: as §1
# [27] = target: Gal(b1-4)GlcNAc(b1-3)Gal(b1-4)GlcNAc(b1-3)Gal(b1-4)GlcNAc(b1-3)Gal(b1-4)GlcNAc(b1-3)Gal(b1-4)GlcNAc(b1-2)Man(a1-3)[Gal(b1-4)GlcNAc(b1-3)Gal(b1-4)GlcNAc(b1-3)Gal(b1-4)GlcNAc(b1-3)Gal(b1-4)GlcNAc(b1-3)Gal(b1-4)GlcNAc(b1-2)Man(a1-6)]Man(b1-4)GlcNAc(b1-4)GlcNAc
# Outline: as §1
# [28] = target: Gal(b1-4)GlcNAc(b1-3)Gal(b1-4)GlcNAc(b1-3)Gal(b1-4)GlcNAc(b1-3)Gal(b1-4)GlcNAc(b1-3)Gal(b1-4)GlcNAc(b1-2)Man(a1-3)[Gal(b1-4)GlcNAc(b1-3)Gal(b1-4)GlcNAc(b1-3)Gal(b1-4)GlcNAc(b1-3)Gal(b1-4)GlcNAc(b1-3)Gal(b1-4)GlcNAc(b1-2)Man(a1-6)]Man(b1-4)GlcNAc(b1-4)[Fuc(a1-6)]GlcNAc
# Outline: as §1
# [29] = target: Gal(b1-4)GlcNAc(b1-3)Gal(b1-4)GlcNAc(b1-6)[Gal(b1-3)]GalNAc
# Outline: as §1
# [30] = target: Gal(b1-4)GlcNAc(b1-6)[Gal(b1-3)]GalNAc
# Outline: as §1
binder,measurement,setting,value
"SspB A3vp1 (Streptococcus gordonii), Q54186 (protein) MTNEADYQAKLAAYQTELARVQKANADAKATYEKAVEDNKAKNAAIKAENEEIKQRNAVAKTDYEAKLAKYEADLAKYKKEFAAYTAALAEAESKKKQDGYLSEPRSQSLNFKSEPNAIRTIDSSVHQYGQQELDALVKSWGISPTNPDRKKSRAYSYFNAINSNNTYAKLVLEKDKPVDVTYTGLKNSSFNGKKISKVVYTYTLKETGFNDGTKMTMFASSDPTVTAWYNDYFTSTNINVKVKFYDEEGQLMNLTGGLVNFSSLNRGNGSGAIDKDAIESVRNFNGRYIPISGSSIKIHENNSAYADSSNAEKSLGARWNTSEWDTTSSPNNWYGAIVGEITQSEISFNMASSKSGNIWFAFNSNINAIGVPTKPVAPTAPTQPMYETEKPLEPAPVAPSYENEPTPPVKTPDQPEPSKPAAALEHHHHHH",glycan array binding signal (z-score),[1],6.26
same,glycan array binding signal (z-score),[2],-0.372
same,glycan array binding signal (z-score),[3],0.099
same,glycan array binding signal (z-score),[4],-0.651
same,glycan array binding signal (z-score),[5],0.127
same,glycan array binding signal (z-score),[6],3.5
same,glycan array binding signal (z-score),[7],-1.11
same,glycan array binding signal (z-score),[8],0.062
same,glycan array binding signal (z-score),[9],1.84
same,glycan array binding signal (z-score),[10],-0.506
same,glycan array binding signal (z-score),[11],-0.575
same,glycan array binding signal (z-score),[12],0.692
same,glycan array binding signal (z-score),[13],-0.432
same,glycan array binding signal (z-score),[14],1.46
same,glycan array binding signal (z-score),[15],0.011
same,glycan array binding signal (z-score),[16],0.75
same,glycan array binding signal (z-score),[17],-0.063
same,glycan array binding signal (z-score),[18],-0.088
same,glycan array binding signal (z-score),[19],-0.728
same,glycan array binding signal (z-score),[20],-0.334
same,glycan array binding signal (z-score),[21],3.03
same,glycan array binding signal (z-score),[22],0.194
same,glycan array binding signal (z-score),[23],3.16
same,glycan array binding signal (z-score),[24],3.01
same,glycan array binding signal (z-score),[25],3.73
same,glycan array binding signal (z-score),[26],3.61
same,glycan array binding signal (z-score),[27],3.36
same,glycan array binding signal (z-score),[28],3.38
same,glycan array binding signal (z-score),[29],2.1
same,glycan array binding signal (z-score),[30],0.609
